Results filed as inconclusive are left out. Where a call stands in place of a potency, no number is given. The source made the active and inactive calls. Unless noted, calls follow the shape of the dose curve; as a rule, active = well fitted curve in the direction sought with a large enough effect; inconclusive = small, poorly fitted or top-dose-only effect, or another doubt; inactive = no such curve, though single readings can be large; an effect the other way counts as inactive or inconclusive.
Key:
[1] = NS1 protein of Zika virus - qHTS assay to identify small molecule inhibitors in human HEK 293 cells (AID 1347053); also: nearly all actives have a fitted effect of over 55% in size; also: potency is read from the fitted curve at half-maximal effect
How it was run: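 Compound-treated (1 h pre-infection) HEK 293 cells infected with ZIKV MR766, MOI = 0.5; after 24 h at 37 C, NS1 read by TR-FRET; data normalized to uninfected and infected controls.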

[2] = qHTS of pediatric cancer cell lines to identify multiple opportunities for drug repurposing: Primary screen for TC32 cells (AID 1347089); also: nearly all actives have a fitted effect of over 60% in size; also: potency is read from the fitted curve at half-maximal effect
How it was run: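 Luminescent ATP read-out (CellTiter-Glo) of metabolically active TC32 cells after 48 h exposure. Concentration-response curves came from 11-point (MIPE, 0.78 nM–46 µM) or 8-point (NPC, 0.59 nM–46 µM) primary titrations; follow-up used 11 points.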

[3] = qHTS of pediatric cancer cell lines to identify multiple opportunities for drug repurposing: Primary screen for DAOY cells (AID 1347090); also: nearly all actives have a fitted effect of over 55% in size; also: potency is read from the fitted curve at half-maximal effect
How it was run: (§1)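 Viability measured as metabolically active cells via CellTiter-Glo luminescence following 48 hours of compound exposure, 11-point dilutions in confirmatory testing. 500-1,000 cells/well plated 5 hours before dosing; controls were DMSO and 2.3 µM bortezomib.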

[4] = qHTS of pediatric cancer cell lines to identify multiple opportunities for drug repurposing: Primary screen for SJ-GBM2 cells (AID 1347091); also: potency is read from the fitted curve at half-maximal effect
How it was run: as §1

[5] = qHTS of pediatric cancer cell lines to identify multiple opportunities for drug repurposing: Primary screen for A673 cells (AID 1347092); also: nearly all actives have a fitted effect of over 45% in size; also: potency is read from the fitted curve at half-maximal effect
How it was run: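 Cell viability of A673 measured by CellTiter-Glo ATP luminescence after 48 hours compound exposure. Dilution series spanned 0.78 nM to 46 µM (MIPE, 11-point) or 0.59 nM to 46 µM (NPC, 8-point); bortezomib 2.3 uM positive control.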

[6] = Natriuretic polypeptide receptor (hNpr1) antagonism - Pilot counterscreen GloSensor control cell line (AID 1347045; calls by dose curve; also: series mostly up to about 38 µM)
How it was run: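 Control counterscreen: luciferase cGMP-biosensor HEK293 cells (no Npr1) received compound for 30 min at room temperature after GloSensor substrate loading. Luminescence was measured before and 20 min after soluble guanylyl cyclase activation by 50 uM nitroprusside.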

[7] = biological target: Atrial natriuretic peptide receptor 1 (Homo sapiens) (UniProt P16066); assay: Natriuretic polypeptide receptor (hNpr1) antagonism - Pilot screen (AID 1347049; calls by dose curve;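 also: agonist-evoked cGMP luminescence read 20 min after hNppA addition; series mostly up to about 58 µM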)
How it was run: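 cGMP-sensor HEK293/hNpr1 cells, 1500/well, plated overnight at 37C. 2% GloSensor reagent, 2 h RT. Compound (23 nL pin transfer) 30 min RT, baseline luminescence pre-read. 0.1 nM hNppA, 20 min RT, post-read.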

[8] = biological target: Atrial natriuretic peptide receptor 2 (Homo sapiens) (UniProt P20594); assay: Natriuretic polypeptide receptor (hNpr2) antagonism - Pilot subtype selectivity assay (AID 1347050; calls by dose curve)
How it was run: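 Luminescence from a genetically encoded cGMP luciferase biosensor in hNpr2-expressing HEK293 cells is read before and 20 min after adding 1 nM hNppC. Test compounds, in interplate 1:5 titrations, are added 30-50 min ahead of the agonist.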

[9] = biological target: Parathyroid hormone/parathyroid hormone-related peptide receptor (Homo sapiens) (UniProt Q03431); assay: qHTS for PTHR1 Agonists: Optimization Screen against the NCGC LOPAC library (AID 1347079);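 also: GloSensor cAMP luminescence in HEK-293 GP2 cells expressing human PTHR1 with IBMX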
How it was run: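 HEK-293 GP2 cells, PTHR1 + GloSensor cAMP; 3000 cells/well, o/n. Luciferin + IBMX 0.5mM each (stock), 1 hr 37C. Cpd titration, 1 hr 37C. Lum after 15 min RT. Ctrl M-PTH(1-15) top 10uM.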

[10] = qHTS of pediatric cancer cell lines to identify multiple opportunities for drug repurposing: Primary screen for SK-N-MC cells (AID 1347093); also: series mostly up to about 46 µM
How it was run: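 Metabolically active cells were quantified by ATP-dependent luminescence (CellTiter-Glo, 15 min at room temperature) following 48 h treatment. Cells had been plated at 500-1,000 per well and settled for 5 h beforehand.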

Chain of Atrial natriuretic peptide receptor 2 (Homo sapiens) (P20594 whole entry, looked up): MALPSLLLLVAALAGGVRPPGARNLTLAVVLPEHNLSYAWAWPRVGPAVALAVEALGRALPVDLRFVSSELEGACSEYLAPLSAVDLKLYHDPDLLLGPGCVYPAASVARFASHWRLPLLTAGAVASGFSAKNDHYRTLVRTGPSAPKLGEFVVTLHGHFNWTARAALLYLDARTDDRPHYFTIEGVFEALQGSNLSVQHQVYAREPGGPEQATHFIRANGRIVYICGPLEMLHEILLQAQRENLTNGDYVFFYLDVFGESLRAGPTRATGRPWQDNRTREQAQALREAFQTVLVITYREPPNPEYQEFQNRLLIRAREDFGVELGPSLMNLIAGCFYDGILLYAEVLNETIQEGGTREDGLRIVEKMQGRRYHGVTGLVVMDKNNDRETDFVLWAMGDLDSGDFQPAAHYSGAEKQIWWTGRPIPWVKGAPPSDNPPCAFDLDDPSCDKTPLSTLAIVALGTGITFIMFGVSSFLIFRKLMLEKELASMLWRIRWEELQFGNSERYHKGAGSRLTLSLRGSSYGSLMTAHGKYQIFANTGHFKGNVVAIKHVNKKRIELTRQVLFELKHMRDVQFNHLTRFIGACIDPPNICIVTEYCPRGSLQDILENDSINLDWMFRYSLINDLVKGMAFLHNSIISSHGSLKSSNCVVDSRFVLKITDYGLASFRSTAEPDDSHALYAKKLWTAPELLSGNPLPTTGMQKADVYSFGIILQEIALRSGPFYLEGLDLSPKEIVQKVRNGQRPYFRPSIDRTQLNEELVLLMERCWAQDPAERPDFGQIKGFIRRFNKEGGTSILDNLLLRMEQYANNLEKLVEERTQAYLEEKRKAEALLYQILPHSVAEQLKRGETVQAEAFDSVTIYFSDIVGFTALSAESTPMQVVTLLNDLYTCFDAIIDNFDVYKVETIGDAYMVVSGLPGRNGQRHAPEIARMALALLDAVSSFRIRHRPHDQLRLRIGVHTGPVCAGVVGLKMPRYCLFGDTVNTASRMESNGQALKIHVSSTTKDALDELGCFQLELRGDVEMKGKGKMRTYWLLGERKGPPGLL
Chain of Parathyroid hormone/parathyroid hormone-related peptide receptor (Homo sapiens) (Q03431 whole entry, looked up): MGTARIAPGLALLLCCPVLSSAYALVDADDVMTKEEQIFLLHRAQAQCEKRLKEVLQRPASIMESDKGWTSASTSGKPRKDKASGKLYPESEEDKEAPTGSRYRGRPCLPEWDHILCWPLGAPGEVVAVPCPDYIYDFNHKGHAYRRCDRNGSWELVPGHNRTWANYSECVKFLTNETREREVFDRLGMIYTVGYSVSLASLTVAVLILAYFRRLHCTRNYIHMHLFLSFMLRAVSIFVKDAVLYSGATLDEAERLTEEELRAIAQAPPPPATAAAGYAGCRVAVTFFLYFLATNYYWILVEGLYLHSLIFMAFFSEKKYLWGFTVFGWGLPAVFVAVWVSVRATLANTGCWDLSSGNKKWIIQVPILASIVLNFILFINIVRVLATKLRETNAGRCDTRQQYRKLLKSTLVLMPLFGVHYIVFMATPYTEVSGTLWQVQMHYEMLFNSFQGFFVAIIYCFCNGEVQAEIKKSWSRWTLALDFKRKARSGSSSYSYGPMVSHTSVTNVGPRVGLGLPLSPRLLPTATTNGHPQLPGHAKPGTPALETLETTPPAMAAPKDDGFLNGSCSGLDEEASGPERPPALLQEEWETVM
Chain of Atrial natriuretic peptide receptor 1 (Homo sapiens) (P16066 whole entry, looked up): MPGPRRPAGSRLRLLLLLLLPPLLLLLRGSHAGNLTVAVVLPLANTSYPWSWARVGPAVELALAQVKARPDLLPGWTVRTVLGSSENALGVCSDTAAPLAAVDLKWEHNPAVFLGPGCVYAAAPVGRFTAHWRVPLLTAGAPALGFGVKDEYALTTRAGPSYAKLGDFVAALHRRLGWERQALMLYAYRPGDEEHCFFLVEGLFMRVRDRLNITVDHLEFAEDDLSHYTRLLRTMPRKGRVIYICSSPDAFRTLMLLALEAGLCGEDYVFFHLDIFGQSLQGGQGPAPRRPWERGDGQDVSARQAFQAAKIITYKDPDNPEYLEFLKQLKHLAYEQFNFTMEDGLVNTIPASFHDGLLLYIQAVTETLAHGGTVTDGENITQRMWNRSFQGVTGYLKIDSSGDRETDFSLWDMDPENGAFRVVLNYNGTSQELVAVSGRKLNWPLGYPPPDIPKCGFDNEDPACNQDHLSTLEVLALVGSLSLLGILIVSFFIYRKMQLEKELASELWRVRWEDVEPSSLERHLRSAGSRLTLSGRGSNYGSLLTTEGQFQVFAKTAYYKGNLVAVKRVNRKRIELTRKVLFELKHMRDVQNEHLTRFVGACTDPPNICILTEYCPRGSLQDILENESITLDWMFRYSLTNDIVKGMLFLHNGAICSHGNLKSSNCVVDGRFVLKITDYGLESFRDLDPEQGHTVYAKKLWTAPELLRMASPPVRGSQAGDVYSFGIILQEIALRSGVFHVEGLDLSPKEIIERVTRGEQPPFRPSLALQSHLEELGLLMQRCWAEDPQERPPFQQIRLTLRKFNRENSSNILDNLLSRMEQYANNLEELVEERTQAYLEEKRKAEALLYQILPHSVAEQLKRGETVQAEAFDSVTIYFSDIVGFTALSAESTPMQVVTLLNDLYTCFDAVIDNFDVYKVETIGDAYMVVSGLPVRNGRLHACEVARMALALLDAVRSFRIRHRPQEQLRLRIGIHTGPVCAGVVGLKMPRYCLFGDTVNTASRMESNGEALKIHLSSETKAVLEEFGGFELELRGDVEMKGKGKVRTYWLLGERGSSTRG

COc1ccc(Nc2nccc(NCCO)n2)cc1
Potency [1]: inactive
Potency [2]: inactive
Potency [3]: inactive
Potency [4]: inactive
Potency [5]: inactive

COc1ccc2cc([S+]([O-])Cc3ncc(C)c(OC)c3C)nc2c1
outcome [6]: inactive
outcome [7]: inactive
outcome [8]: inactive
outcome [9]: inactive
Potency [2]: inactive
Potency [3]: inactive
Potency [4]: inactive
Potency [5]: inactive
Potency [10]: inactive

C[C@@]12C(=O)OC(=O)[C@@]1(C)C1CCC2O1
Potency [1]: 3.72 µM (active)
Potency [2]: 13.1 µM (active)
Potency [3]: 2.96 µM (active)
Potency [4]: 2.09 µM (active)
Potency [5]: 4.69 µM (active)

C=C1C(=O)O[C@H]2[C@@H]1CCC(C)=CCC[C@@]1(C)O[C@@H]21
Potency [1]: 9.35 µM (active)
Potency [2]: 23.4 µM (active)
Potency [3]: 9.35 µM (active)
Potency [4]: 8.33 µM (active)
Potency [5]: 7.43 µM (active)

C[C@H]1C[C@H]2[C@@H]3CCC4=CC(=O)C=C[C@]4(C)[C@@H]3C(=O)C[C@]2(C)[C@@]1(O)C(=O)CO
Potency [1]: inactive
Potency [2]: inactive
Potency [3]: inactive
Potency [4]: inactive
Potency [5]: inactive

CN[C@H](CC(C)C)C(=O)N[C@H]1C(=O)N[C@@H](CC(N)=O)C(=O)N[C@@H]2C(=O)N[C@H]3C(=O)N[C@H](C(=O)N[C@H](C(=O)O)c4cc(O)cc(O)c4-c4cc3ccc4O)[C@H](O)c3ccc(c(Cl)c3)Oc3cc2cc(c3O[C@@H]2O[C@H](CO)[C@@H](O)[C@H](O)[C@@H]2O[C@H]2C[C@](C)(N)[C@H](O)[C@H](C)O2)Oc2ccc(cc2Cl)[C@H]1O
outcome [6]: inactive
outcome [7]: inactive
outcome [8]: inactive
Potency [1]: inactive
outcome [9]: inactive
Potency [2]: inactive
Potency [3]: inactive
Potency [4]: inactive
Potency [10]: inactive

N#CC(=C(N)Sc1ccc(N)cc1)c1ccccc1C(F)(F)F
Potency [1]: inactive
Potency [2]: inactive
Potency [3]: inactive
Potency [4]: inactive
Potency [5]: inactive

Cc1cn([C@@H]2O[C@H](CO)[C@@H](O)[C@H]2F)c(=O)[nH]c1=O
Potency [1]: inactive
Potency [2]: inactive
Potency [3]: inactive
Potency [4]: inactive
Potency [5]: inactive

Cc1cc(O)c2c(c1)C(=O)c1cccc(O)c1C2=O
Potency [1]: inactive
Potency [2]: inactive
Potency [3]: inactive
Potency [4]: inactive
Potency [5]: inactive

NC[C@H]1O[C@H](O[C@H]2[C@@H](O)[C@@H](O[C@H]3O[C@H](CO)[C@@H](O)[C@H](N)[C@@H]3O)[C@H](N)C[C@@H]2N)[C@H](N)C[C@H]1O
Potency [1]: inactive
Potency [2]: inactive
Potency [3]: inactive
Potency [4]: inactive
Potency [5]: inactive

C[C@H](NCc1ccc2c(c1)nc(NC(=O)c1ccc(-c3cn[nH]c3)s1)n2CCc1ccccc1)C(C)(C)C
Potency [1]: 8.33 µM (active)
Potency [2]: 9.3 µM (active)
Potency [3]: 2.96 µM (active)
Potency [4]: 1.05 µM (active)
Potency [5]: 0.743 µM (active)

COC(=O)[C@@H]1[C@H]2C[C@@H]3c4[nH]c5ccccc5c4CCN3C[C@@H]2CC[C@@H]1O
Potency [1]: inactive
Potency [2]: inactive
Potency [3]: inactive
Potency [4]: inactive

O=c1[nH]c(=O)n([C@H]2C[C@@H](O)[C@@H](CO)O2)cc1C=CBr
outcome [6]: inactive
outcome [7]: inactive
outcome [8]: inactive
Potency [1]: inactive
outcome [9]: inactive
Potency [2]: inactive
Potency [3]: inactive
Potency [4]: inactive
Potency [5]: inactive
Potency [10]: inactive

C=C[C@@H]1CN2CCC1C[C@H]2[C@H](O)c1ccnc2ccc(OC)cc12 (stereo partly drawn)
Potency [1]: inactive
Potency [2]: inactive
Potency [3]: inactive
Potency [4]: inactive
Potency [5]: inactive

O=C(C[C@@H]1CC=CCCC(=O)O[C@H](c2ccccc2)CNC1=O)NCc1ccc(Cl)cc1
Potency [1]: inactive
Potency [2]: inactive
Potency [3]: inactive
Potency [4]: inactive
Potency [5]: inactive

C#C[C@]1(O)CC[C@@H]2[C@@H]3CCC4=CC(=O)CC[C@@H]4[C@H]3CC[C@@]21CC
Potency [1]: inactive
Potency [2]: inactive
Potency [3]: inactive
Potency [4]: inactive
Potency [5]: inactive

N#Cc1cc(NC(=O)Nc2nnc(-c3ccncc3)s2)ccc1-c1cn[nH]c1
Potency [1]: inactive
Potency [2]: inactive
Potency [3]: inactive
Potency [4]: inactive

C=C(C)[C@@H]1CC[C@]2(C)CC[C@]3(C)[C@H](CC[C@@H]4[C@@]5(C)CC[C@H](O)C(C)(C)[C@H]5CC[C@]43C)[C@@H]12
Potency [1]: inactive
Potency [2]: inactive
Potency [3]: inactive
Potency [4]: inactive
Potency [5]: inactive

C[C@]12C=CC(=O)N[C@@H]1CC[C@H]1[C@H]3CC[C@@H](C(=O)Nc4cc(C(F)(F)F)ccc4C(F)(F)F)[C@@]3(C)CC[C@@H]12
Potency [1]: inactive
Potency [2]: inactive
Potency [3]: inactive
Potency [4]: 14.8 µM (active)

Cc1cc(Nc2ncc3c(n2)N(C)C(=O)N(c2cc(NC(=O)c4cccc(C(F)(F)F)c4)ccc2C)C3)n(C)n1
Potency [1]: inactive
Potency [2]: 1.47 µM (active)
Potency [3]: 0.935 µM (active)
Potency [4]: 0.296 µM (active)
Potency [5]: 0.372 µM (active)

CC[C@H]1OC(=O)[C@H](C)[C@@H](O[C@H]2C[C@@](C)(OC)[C@@H](O)[C@H](C)O2)[C@H](C)[C@@H](O[C@@H]2O[C@@H](C)C[C@H](N(C)C)[C@@H]2O)[C@](C)(O)C[C@@H](C)C(=O)[C@H](C)[C@@H](O)[C@]1(C)O
Potency [1]: inactive
Potency [2]: inactive
Potency [3]: inactive
Potency [4]: inactive

C[N+](C)([O-])CCNc1ccc(NCC[N+](C)(C)[O-])c2c1C(=O)c1c(O)ccc(O)c1C2=O
Potency [1]: inactive
Potency [2]: 5.23 µM (active)
Potency [3]: inactive
Potency [4]: inactive

From PubChem BioAssay (NCATS)
